# According to PubChem BioAssay (EPA / NIEHS):
# Results filed as inconclusive are left out. A structure can be active in one record and inactive in another. Calls of active or inactive are those of the source. How the source made its calls: active means hit-call score of the fitted dose curve at least 0.9, where 1 is the maximum; inconclusive means response in the unintended direction; inactive means score below 0.9.
# Assay: Tanguay_ZF_120hpf_CFIN_legacy: (Legacy) Oregon State University Tanguay Lab 120 Hour Post-fertilization zebrafish Assay for Caudal Fin Malformation (AID 2283649)
# Protocol: Tanguay_ZF_120hpf_legacy is a whole embryo, multiplexed endpoint assay using zebrafish larvae exposed for 120 hours post fertilization on a 96-well plate.Tanguay_ZF_120hpf_CFIN_legacy is one of one assay component(s) measured or calculated from the Tanguay_ZF_120hpf_legacy assay. It is designed to make measurements of zebrafish development as detected with brightfield microscopy of developing zebrafish embryos.Data from the assay component Tanguay_ZF_120hpf_CFIN_legacy was analyzed into 1 assay endpoints. This assay endpoint, Tanguay_ZF_120hpf_CFIN_legacy, was analyzed in the positive analysis fitting direction relative to DMSO as the negative control and baseline of activity. Using a type of morphology reporter, gain-of-signal activity can be used to understand changes in developmentals as they relate to the whole embryo. To generalize the intended target to other relatable targets, this assay endpoint is annotated to the zebrafish development intended target family, where the subfamily is caudal fin morphogenesis.
# Zebrafish husbandry: Tropical 5D wild-type adult zebrafish were housed in at an approximate density of 1000 per 100 gallon tank at the Sinnhuber Aquatic Research Laboratory, Oregon State University, Corvallis, OR. Each tank was kept at standard laboratory conditions of 28C on a 14-h light/10-h dark photoperiod in fish water consisting of reverse osmosis water supplemented with a commercially available salt (Instant Ocean). Spawning funnels were placed into the tanks the night prior, and embryos were collected and staged. To increase bioavailability, the chorion was enzymatically removed using pronase (63.6mg/ml, >/= 3.5U/mg, Sigma-Aldrich: P5147) at 4 hours post fertilization (hpf) using a custom automated dechorionator.Chemical exposures: Six hpf dechorionated embryos were placed 1 embryo per well in a 96-well plate prefilled with 90 ul of EM using automated embryo placement systems (AEPS). Ten microliters of each row of dilution plate 2 was added to 2 exposure plates. The final DMSO concentration used was 0.64% (vol/vol). Thirty-two embryos were also exposed to 5uM trimethyltin chloride (positive control). Plates were sealed to prevent evaporation and foil covered to reduce light exposure and kept in a 28C incubator. Embryos were statically exposed until 120 hpf. At 24 hpf, embryos were assessed for photomotor response using a custom photomotor response analysis tool (PRAT) and for developmental toxicity endpoints (MO24: mortality at 24 hpf, DP: developmental progression, SM: spontaneous movement, and NC: notochord distortion). At 120 hpf, locomotor activity was measured using Viewpoint Zebralab and assessed for 18 endpoints. Zebrafish acquisition and analysis program (ZAAP), a custom program designed to inventory, acquire, and manage zebrafish data, was used to collect developmental endpoints as either present or absent (i.e., binary responses were recorded). If mortality occurred for an embryo (at either 24 or 120 hpf), the non-mortality endpoints were not measured.
SMILES,AC50,outcome
O=S(=O)(O)C(F)(F)C(F)(F)C(F)(F)C(F)(F)C(F)(F)C(F)(F)C(F)(F)C(F)(F)F,12.2 µM (active),inactive
O=C(NC(=O)c1c(F)cccc1F)Nc1ccc(OC(F)(F)C(F)OC(F)(F)F)c(Cl)c1 (stereo not given),,inactive
Oc1cc(Cl)ccc1Oc1ccc(Cl)cc1Cl,,inactive
CNC(=O)Oc1ccccc1OC(C)C,,inactive
O=S1OCC2C(CO1)C1(Cl)C(Cl)=C(Cl)C2(Cl)C1(Cl)Cl (stereo not given),,inactive
CCc1ccc(C(=O)NN(C(=O)c2cc(C)cc(C)c2)C(C)(C)C)cc1,,inactive
OCCOc1ccccc1,,inactive
ClC1C(Cl)C(Cl)C(Cl)C(Cl)C1Cl (stereo not given),,inactive
O=C(Nc1ccccc1)Nc1cnns1,,inactive
CCC(C)(NC(=O)c1cc(Cl)c(C)c(Cl)c1)C(=O)CCl (stereo not given),,inactive
Oc1ccc(Cl)cc1Cc1ccccc1,,inactive
N#CN,,inactive
O=C(O)COc1ccc(Cl)cc1Cl,,inactive
CC(C)OC(=O)Nc1cccc(Cl)c1,,inactive
CC(C)(C)C(O)C(Oc1ccc(Cl)cc1)n1cncn1 (stereo not given),40.7 µM (active),inactive
COc1nn(CSP(=S)(OC)OC)c(=O)s1,,inactive
CNC(=O)Oc1cccc(N=CN(C)C)c1,,inactive
O=C(O)CCCOc1ccc(Cl)cc1Cl,,inactive
O=C(O)C(F)(F)C(F)(F)C(F)(F)C(F)(F)C(F)(F)C(F)(F)C(F)(F)F,,inactive

SMILES,AC50,outcome
CNC(=O)CSP(=S)(OC)OC,,inactive
O=[N+]([O-])c1c(Cl)c(Cl)c(Cl)c(Cl)c1Cl,,inactive
CC(C)N(C(=O)COc1nnc(C(F)(F)F)s1)c1ccc(F)cc1,,inactive
N#Cc1c(Cl)c(Cl)c(Cl)c(C#N)c1Cl,,inactive
CCC(C)(C)C(=O)OC1=C(c2ccc(Cl)cc2Cl)C(=O)OC12CCCCC2,,inactive
CCN(CC)C(=O)SCc1ccc(Cl)cc1,,inactive
C[C@H]1[C@H](c2ccc(Cl)cc2)SC(=O)N1C(=O)NC1CCCCC1,,inactive
CCCN(CCOc1c(Cl)cc(Cl)cc1Cl)C(=O)n1ccnc1,,inactive
CCOC1Oc2ccc(OS(C)(=O)=O)cc2C1(C)C (stereo not given),,inactive
CC1(c2ccc(Oc3ccccc3)cc2)OC(=O)N(Nc2ccccc2)C1=O (stereo not given),,inactive
O=[N+]([O-])/N=C1\NCCN1Cc1ccc(Cl)nc1,,inactive
C#CCN1C(=O)COc2cc(F)c(N3C(=O)C4=C(CCCC4)C3=O)cc21,,inactive
CC[C@H](C)[C@H]1O[C@]2(C=C[C@@H]1C)C[C@@H]1C[C@@H](C/C=C(\C)[C@@H](O[C@H]3C[C@H](OC)[C@@H](O[C@H]4C[C@H](OC)[C@@H](O)[C@H](C)O4)[C@H](C)O3)[C@@H](C)/C=C/C=C3\CO[C@@H]4[C@H](O)C(C)=C[C@@H](C(=O)O1)[C@]34O)O2 (tested in a mixture with another compound),,inactive
CCC(C)Nc1c([N+](=O)[O-])cc(C(C)(C)C)cc1[N+](=O)[O-] (stereo not given),,inactive
O=C1c2ccccc2C(=O)N1SC(Cl)(Cl)Cl,,inactive
CCOCN(C(=O)CCl)c1c(C)cccc1CC,,inactive
CCCN(CCC)c1c([N+](=O)[O-])cc(C(F)(F)F)cc1[N+](=O)[O-],,inactive
CC1(C)C(C=C(Cl)Cl)C1C(=O)OC(C#N)c1ccc(F)c(Oc2ccccc2)c1 (stereo not given),,inactive
Cc1[nH]c(=O)n(C(C)(C)C)c(=O)c1Cl,,inactive
